Results taken from PubChem BioAssay (NCATS).
Values joined by “and” are separate entries in the source; they are usually repeats but may differ in a detail not shown here. Identical values can stand only once.

Molecular target: Nicotinamide N-methyltransferase (Homo sapiens) (UniProt P40261)
Experiment: Confirmatory Screen for Target Class Profiling of Small Molecule Inhibitors of Methyltransferases (AID 1745852)
Conditions: MTase-Glo luminescence, SAH detection, recombinant enzyme; measured here: NNMT max response; stronger effect = lower value

Nicotinamide N-methyltransferase (Homo sapiens), sequence (P40261 whole entry, looked up): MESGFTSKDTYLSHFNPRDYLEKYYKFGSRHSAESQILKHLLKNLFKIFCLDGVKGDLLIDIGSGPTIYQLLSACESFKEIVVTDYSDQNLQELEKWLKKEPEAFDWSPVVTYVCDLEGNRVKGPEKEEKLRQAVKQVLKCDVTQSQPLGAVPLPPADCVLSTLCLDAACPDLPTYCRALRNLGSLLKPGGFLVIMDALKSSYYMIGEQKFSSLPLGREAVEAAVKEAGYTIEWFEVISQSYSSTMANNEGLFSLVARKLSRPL

SMILES	activity
CCN(CC)CCCCNc1ncc2cc(-c3c(Cl)cccc3Cl)c(NC(=O)NC(C)(C)C)nc2n1	-17.4% and -14.9%
COC(=O)C1=C(C)NC(C)=C(C(=O)OC)C1c1cccc(NC(=O)NCCCN2CCC(c3cccc(OC)c3)CC2)c1	-24.5% and -25.9%
Oc1cc(O)cc(/C=C/c2ccc(O)c(O)c2)c1	-18.4%
COc1cc(/C=C/C(=O)CC(=O)/C=C/c2ccc(O)c(OC)c2)ccc1O	-4.44%
CCOC(=O)N1CCN(/[N+]([O-])=N/Oc2ccc([N+](=O)[O-])cc2[N+](=O)[O-])CC1	-19%
